Laboratory results as given in PMC11062922 (Nature Chemical Biology, 2023).

System: GSK3A
Parameters: species or system human, MV4-11 + K-562 + COLO205 + SK-N-BE2 + OVCAR-8
Conditions: read-out: apparent Kd; compound concentrations:100 nM and 1000 nM (sheet 'Samples'); n = 1

| Compound | potency estimated from few doses [nM] |
| --- | --- |
| Cl.Cn1cc(C2=C(c3cn(CCCN)c4ccccc34)C(=O)NC2=O)c2ccccc21 [RO0317549-002] | 136 |
| O=C(Nc1n[nH]c2nc(-c3nccs3)c(Br)cc12)C1CC1 [SB-742251] | 873 |
| CCn1c(-c2nonc2N)nc2cncc(CNC3CCNCC3)c21 [SB-747651A] | 1100 |

System: PKN1
Parameters: species or system human, MV4-11 + K-562 + COLO205 + SK-N-BE2 + OVCAR-8
Conditions: read-out: apparent Kd; compound concentrations:100 nM and 1000 nM (sheet 'Samples'); n = 1

| Compound | potency estimated from few doses [nM] |
| --- | --- |
| COc1ccc(C[C@@H](CN)NC(=O)c2cc(Br)c(-c3ccnc4[nH]ccc34)s2)cc1.COc1ccc(C[C@@H](CN)NC(=O)c2cc(Br)c(-c3ccnc4[nH]ccc34)s2)cc1.Cl.Cl [GSK1389063A] | 339 |
| Cl.Cl.NC[C@H](Cc1ccc(C(F)(F)F)cc1)NC(=O)c1cc(Br)c(-c2ccnc3[nH]ccc23)s1.NC[C@H](Cc1ccc(C(F)(F)F)cc1)NC(=O)c1cc(Br)c(-c2ccnc3[nH]ccc23)s1 [GSK1487252A] | 2080 |
| C[C@@H]1CCN(C(=O)CO)C[C@@H]1N(C)c1ncnc2[nH]ccc12 [PFE-PKIS_34] | 1140 |
| CCn1c(-c2nonc2N)nc2cncc(CNC3CCNCC3)c21 [SB-747651A] | 40 |
